Results filed as inconclusive are left out. Activity calls are given as the source filed them. Calls come from the whole dose curve; as a rule, active = well fitted inhibition curve with a large enough effect; inconclusive = small, poorly fitted or top-dose-only effect; inactive = flat fitted curve, though single readings scatter.
Assays:
Test in all cases: qHTS profiling for inhibitors of Plasmodium falciparum proliferation (AID 504749); note: nearly all actives have a fitted effect of over 60% in size
Conditions in all cases: P. falciparum in erythrocytes, SYBR Green DNA, 72 h; series mostly up to 28.7 µM
P94_40 = tested on: P94_40
Summary of the method: (§1)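 In a 72 h erythrocytic culture (37 C, humidified, 5% CO2) at 2.5% hematocrit and 0.3% starting parasitemia, compounds were tested; SYBR Green I in detergent lysis buffer stained parasite DNA overnight.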

PAD = tested on: PAD
Summary of the method: as §1

PC15 = tested on: PC15
Summary of the method: as §1

PC26 = tested on: PC26
Summary of the method: as §1

PC49 = tested on: PC49
Summary of the method: as §1

SC27B = tested on: SC27B
Summary of the method: as §1

TAB109 = tested on: TAB109
Summary of the method: as §1

TAB113 = tested on: TAB113
Summary of the method: as §1

TAB165 = tested on: TAB165
Summary of the method: as §1

W2 = tested on: W2
Summary of the method: as §1

Measured: Potency
Potency is the fitted concentration of half-maximal effect.

CNC1(C)C2CCC(C2)C1(C)C (configuration not stated)
inactive: P94_40 | PAD | PC15 | PC26 | PC49 | SC27B | TAB109 | TAB113 | TAB165

CSc1ccc(C(=O)c2[nH]c(=O)[nH]c2C)cc1
inactive: P94_40 | PAD | PC15 | PC26 | PC49 | SC27B | TAB109 | TAB113 | TAB165 | W2

O=C(CCNNC(=O)c1ccncc1)NCc1ccccc1
inactive: P94_40 | PAD | PC15 | PC26 | PC49 | SC27B | TAB109 | TAB113 | TAB165

O=C(O)CP(=O)(O)O
inactive: P94_40 | PAD | PC15 | PC26 | PC49 | SC27B | TAB109 | TAB113 | TAB165

CN(C)C(=O)Oc1ccc[n+](C)c1
inactive: P94_40 | PAD | PC15 | PC26 | PC49 | SC27B | TAB109 | TAB113 | TAB165 | W2

NS(=O)(=O)c1cc2c(cc1Cl)NC(C1CC3C=CC1C3)NS2(=O)=O (configuration not stated)
inactive: P94_40 | PAD | PC15 | PC26 | PC49 | SC27B | TAB109 | TAB113 | TAB165

O=C(O)CCCCCCCC(=O)O
inactive: P94_40 | PAD | PC15 | PC26 | PC49 | SC27B | TAB109 | TAB113 | TAB165 | W2

NC/C=C/C(=O)O
inactive: P94_40 | PAD | PC15 | PC26 | PC49 | SC27B | TAB109 | TAB113 | TAB165 | W2

CCCOc1ccccc1-c1nc2n[nH]nc2c(=O)[nH]1
inactive: P94_40 | PAD | PC15 | PC26 | PC49 | SC27B | TAB109 | TAB113 | TAB165

CCN(CC)CCOCCOC(=O)C1(c2ccccc2)CCCC1
active: P94_40 7.08 µM | PAD 8.91 µM | PC15 11.2 µM | PC26 12 µM | PC49 7.08 µM | SC27B 12.6 µM | TAB109 6.31 µM | TAB113 11.2 µM | TAB165 8.91 µM | W2 0.953 µM

CC(=O)Oc1cc(C(C)C)c(OCCN(C)C)cc1C
inactive: P94_40 | PAD | PC15 | PC26 | PC49 | SC27B | TAB109 | TAB113 | TAB165 | W2

COc1ccc([C@@H]2Sc3ccccc3N(CCN(C)C)C(=O)[C@@H]2OC(C)=O)cc1
inactive: P94_40 | PAD | PC15 | PC26 | PC49 | SC27B | TAB109 | TAB113 | TAB165

NC(Cc1ccc(Cl)cc1)C(=O)O (configuration not stated)
inactive: P94_40 | PAD | PC15 | PC26 | PC49 | SC27B | TAB109 | TAB113 | TAB165 | W2

CN1CCN(CC(=O)N2c3ccccc3C(=O)Nc3cccnc32)CC1
inactive: P94_40 | PAD | PC15 | PC26 | PC49 | SC27B | TAB109 | TAB113 | TAB165 | W2

C#CCN(C)CCCOc1ccc(Cl)cc1Cl
inactive: P94_40 | PAD | PC15 | PC26 | PC49 | SC27B | TAB109 | TAB113 | TAB165

O=C(O)CN(CCOCCOCCN(CC(=O)O)CC(=O)O)CC(=O)O
inactive: P94_40 | PAD | PC15 | PC26 | PC49 | SC27B | TAB109 | TAB113 | TAB165 | W2

CCn1ccnc1CC1COc2ccccc2O1 (configuration not stated)
inactive: P94_40 | PAD | PC15 | PC26 | PC49 | SC27B | TAB109 | TAB113 | TAB165

C[N+](C)(C)CCOC(N)=O
inactive: P94_40 | PAD | PC15 | PC26 | PC49 | SC27B | TAB109 | TAB113 | TAB165 | W2

Cc1nc2c([nH]1)c(=O)n(C)c(=O)n2Cc1ccco1
inactive: P94_40 | PAD | PC15 | PC26 | PC49 | SC27B | TAB109 | TAB113 | TAB165 | W2

CCOC(=O)C1=C(C)NC(C)=C(C(=O)OC)C1c1cccc(Cl)c1Cl (configuration not stated)
inactive: P94_40 | PAD | PC15 | PC49 | TAB109 | TAB113

OCCN1CCN(CC/C=C2/c3ccccc3Sc3ccc(C(F)(F)F)cc32)CC1
active: P94_40 10 µM | PAD 10 µM | PC15 12.6 µM | PC26 6.75 µM | SC27B 10 µM | TAB109 8.91 µM | TAB113 11.2 µM | TAB165 10 µM | W2 1.9 µM

Reference: PubChem BioAssay (NCATS)
